The nature of test [1]: Confirmation and Secondary Assay for Modulators of Hemoglobin Beta Chain Splicing at IVS2 654 locus (AID 910).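 Further: HeLa cells stably carrying EGFP split by mutant beta-globin IVS2-654 intron; % of control where 0% means no effect.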 The gist of the method:
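HeLa cells stably expressing EGFP interrupted by β-globin IVS2-654 intron, seeded overnight in Opti-MEM/2% FCS, then treated 2 days at 37 °C. Restored splicing read as total peak GFP intensity per well by laser scanning cytometry (488 nm excitation, 500–520 nm emission); 500 nM antisense PNA as control.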

The nature of test [2]: Confirmation and Secondary Assay for Modulators of Hemoglobin Beta Chain Splicing at IVS2 705 locus (AID 930).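 Further: HeLa cells stably expressing the EGFP-705 splicing reporter; series mostly up to about 46 µM; % of control where 0% means no effect.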 The gist of the method:
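HeLa cells stably carrying EGFP interrupted by mutant beta-globin IVS2-705 intron (CMV-driven) were seeded at 500 cells/well, treated next day with compound for 2 days at 37C; corrected splicing restores EGFP, read as total peak GFP intensity per well.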

Test [3] deals with Rap guanine nucleotide exchange factor 4 (Homo sapiens) (UniProt Q8WZA2). Put plainly: Confirmatory qHTS for agonist of cAMP-regulated guanine nucleotide exchange factor 4 (EPAC2) (AID 1645884).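 Further: nucleotide exchange releases bodipy-GDP from Rap1 and this lowers its fluorescence; on the % scale 0 is the no-effect control and ±100 the full control effect; nearly all actives have a fitted effect of over 65% in size.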
Test [4] has as its target Rap guanine nucleotide exchange factor 3 (Homo sapiens) (UniProt O95398). The test is described as follows: Counterscreen qHTS for antagonist of cAMP-regulated guanine nucleotide exchange factor 3 (EPAC1) (AID 1645888).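 Further: fluorescence loss as bound BODIPY-GDP is released from Rap1B; % of control where 0% means no effect.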 The gist of the method: (§1)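 Rap1B–BODIPY-GDP (250 nM) with 50 uM GDP; compounds pin-transferred to 9.74 nM–152 uM final (activator) or from 7.32 nM upwards (inhibitor). Fluorescence Ex/Em 480/540 nm read at 5 and 30 min, then after adding cAMP or buffer, at room temperature.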
For orientation: A counterscreen serves to expose hits that act by an unwanted route or on another target.

Test [5] shares this target. Put plainly: Counterscreen qHTS for agonist of cAMP-regulated guanine nucleotide exchange factor 3 (EPAC1) (AID 1645889). Further: % of control where 0% means no effect; nearly all actives have a fitted effect of over 40% in size. An outline of the steps:
as §1

A short description of test [6]: Cell Viability qHTS for small molecule stabilizers of the endoplasmic reticulum resident proteome (AID 1508629).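 Further: human SH-SY5Y neuroblastoma cells carrying the GLuc-SERCaMP reporter; compound exposure about 46 h in total before the viability read; on the % scale 0 is the no-effect control and ±100 the full control effect.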 The settings on record: cell viability counter-screen, 100 nM thapsigargin for final 4 h. (In general: Quantitative high-throughput screening tests each substance at several concentrations.)
Test [7] concerns the target Cytochrome P450 2C9 (Homo sapiens) (UniProt P11712). Put plainly: qHTS Assay for Inhibitors and Substrates of Cytochrome P450 2C9 (AID 883). Further: potency means the concentration at half of the fitted maximal effect; nearly all actives have a fitted effect of over 60% in size. The gist of the method: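 10nM CYP2C9 + 100uM Luciferin-H (=KM), 25mM KPO4; cpd 10 min 37C; NADPH regen, 60 min 37C; stop/detect with P450 Glo-Buffer 20 min; luminescence. Norm. to 57uM sulphaphenazole as full inhibition.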
Test [8] addresses Cytochrome P450 2C19 (Homo sapiens) (UniProt P33261). Put plainly: qHTS Assay for Inhibitors and Substrates of Cytochrome P450 2C19 (AID 899). Further: potency means the concentration at half of the fitted maximal effect; nearly all actives have a fitted effect of over 60% in size. An outline of the steps: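 Luminescent read-out of luciferin formed from Luciferin-H EGE (10uM, equal to KM). Enzyme 5nM in 50mM KPO4; compound added, 10 min at 37C, then NADPH regenerating system for 60 min at 37C. Full inhibition defined by 57uM ketoconazole.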

Test [9] concerns the target Cytochrome P450 3A4 (Homo sapiens) (UniProt P08684). Put plainly: qHTS Assay for Inhibitors and Substrates of Cytochrome P450 3A4 (AID 884). Further: nearly all actives have a fitted effect of over 50% in size. Further: potency means the concentration at half of the fitted maximal effect. An outline of the steps: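 Luminescent readout of luciferin produced by CYP3A4 (20 nM) dealkylation of Luciferin-PPXE, 25 uM (its KM). NADPH-driven reaction ran 60 min at RT after 10 min compound preincubation; data scaled to 57 uM ketoconazole as 100% inhibition.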

For test [10], the target named is Cytochrome P450 2D6 (Homo sapiens) (UniProt P10635). Put plainly: qHTS Assay for Inhibitors and Substrates of Cytochrome P450 2D6 (AID 891). Further: potency means the concentration at half of the fitted maximal effect; nearly all actives have a fitted effect of over 60% in size. An outline of the steps:
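Luminescent read-out of luciferin formed by 5 nM human CYP2D6 demethylating 30 uM Luciferin-ME EGE (Km level) over 60 min at room temperature after NADPH regeneration addition. Data normalized to full inhibition by 1.43 uM quinidine.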

A short description of test [11]: qHTS Assay for Identification of Small Molecule Agonists for Hypoxia Response Element Signaling Pathway (AID 914; active means well fitted activation curve with a large enough effect in the signal ratio, with a control signal flat, not every such curve was filed as active; the % refers to the signal ratio; further: potency means the concentration at half of the fitted maximal effect; on activation: % of control where 0% means no effect). Conditions: ME-180 (cervical carcinoma) HRE-bla reporter, beta-lactamase ratio, CoCl2, 17 h; activation: hits give high values. An outline of the steps:
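ME-180 cells carrying an HRE-driven beta-lactamase reporter were treated with compounds in a titration series plus an EC50 level of CoCl2 for 17 h at 37 degrees Celsius; CCF4 readout as the 460nm/530nm ratio gave AC50 values.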

A number with no mark means an inactive call. Results filed as inconclusive are left out. The source made the active and inactive calls. Unless noted, the call rests on the fitted dose curve; in most records, active means well fitted curve in the direction sought with a large enough effect; inconclusive means small, poorly fitted or top-dose-only effect, or another doubt; inactive means no such curve, though single readings can be large; an effect the other way counts as inactive or inconclusive.

We go through 27 compounds from PubChem BioAssay (NCATS).

Cytochrome P450 3A4 (Homo sapiens), sequence (P08684 whole entry, looked up): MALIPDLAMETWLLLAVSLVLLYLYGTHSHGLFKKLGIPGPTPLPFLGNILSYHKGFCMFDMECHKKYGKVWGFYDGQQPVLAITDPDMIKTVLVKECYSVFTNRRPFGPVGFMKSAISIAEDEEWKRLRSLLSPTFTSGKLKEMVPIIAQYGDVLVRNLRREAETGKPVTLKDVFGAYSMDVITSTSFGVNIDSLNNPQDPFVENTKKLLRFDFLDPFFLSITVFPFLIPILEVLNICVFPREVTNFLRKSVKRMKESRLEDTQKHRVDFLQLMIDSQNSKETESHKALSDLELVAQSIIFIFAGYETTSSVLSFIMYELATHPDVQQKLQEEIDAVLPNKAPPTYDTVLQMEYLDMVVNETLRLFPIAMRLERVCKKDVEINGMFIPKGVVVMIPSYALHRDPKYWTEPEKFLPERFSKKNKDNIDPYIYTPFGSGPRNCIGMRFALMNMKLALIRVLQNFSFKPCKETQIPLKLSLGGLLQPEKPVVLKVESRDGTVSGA
Rap guanine nucleotide exchange factor 4 (Homo sapiens), sequence (Q8WZA2 whole entry, looked up): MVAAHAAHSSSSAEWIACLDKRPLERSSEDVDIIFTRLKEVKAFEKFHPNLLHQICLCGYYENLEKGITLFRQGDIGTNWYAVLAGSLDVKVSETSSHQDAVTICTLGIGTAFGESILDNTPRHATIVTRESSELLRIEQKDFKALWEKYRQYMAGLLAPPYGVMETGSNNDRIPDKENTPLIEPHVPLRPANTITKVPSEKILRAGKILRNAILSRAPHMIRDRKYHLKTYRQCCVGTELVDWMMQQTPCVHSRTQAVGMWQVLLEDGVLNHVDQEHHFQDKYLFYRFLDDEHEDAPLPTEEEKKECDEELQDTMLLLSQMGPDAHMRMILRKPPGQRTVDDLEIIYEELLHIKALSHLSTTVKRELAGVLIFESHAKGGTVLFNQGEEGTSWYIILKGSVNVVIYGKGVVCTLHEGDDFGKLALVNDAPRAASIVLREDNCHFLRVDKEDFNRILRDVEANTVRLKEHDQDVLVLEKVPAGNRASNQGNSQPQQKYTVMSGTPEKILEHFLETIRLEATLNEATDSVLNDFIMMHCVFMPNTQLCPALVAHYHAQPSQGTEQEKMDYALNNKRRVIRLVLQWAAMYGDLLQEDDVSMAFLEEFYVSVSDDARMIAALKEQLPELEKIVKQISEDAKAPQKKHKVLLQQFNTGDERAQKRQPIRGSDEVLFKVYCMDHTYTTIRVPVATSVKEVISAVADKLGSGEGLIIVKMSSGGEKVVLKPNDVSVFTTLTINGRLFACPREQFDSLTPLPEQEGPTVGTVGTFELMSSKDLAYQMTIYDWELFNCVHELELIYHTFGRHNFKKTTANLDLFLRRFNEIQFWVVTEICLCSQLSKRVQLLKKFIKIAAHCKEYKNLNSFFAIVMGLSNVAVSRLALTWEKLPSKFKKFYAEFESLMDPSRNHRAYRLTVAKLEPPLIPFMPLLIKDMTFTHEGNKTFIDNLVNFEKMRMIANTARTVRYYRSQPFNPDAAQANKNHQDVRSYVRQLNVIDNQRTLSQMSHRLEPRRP
Cytochrome P450 2C9 (Homo sapiens), sequence (P11712 whole entry, looked up): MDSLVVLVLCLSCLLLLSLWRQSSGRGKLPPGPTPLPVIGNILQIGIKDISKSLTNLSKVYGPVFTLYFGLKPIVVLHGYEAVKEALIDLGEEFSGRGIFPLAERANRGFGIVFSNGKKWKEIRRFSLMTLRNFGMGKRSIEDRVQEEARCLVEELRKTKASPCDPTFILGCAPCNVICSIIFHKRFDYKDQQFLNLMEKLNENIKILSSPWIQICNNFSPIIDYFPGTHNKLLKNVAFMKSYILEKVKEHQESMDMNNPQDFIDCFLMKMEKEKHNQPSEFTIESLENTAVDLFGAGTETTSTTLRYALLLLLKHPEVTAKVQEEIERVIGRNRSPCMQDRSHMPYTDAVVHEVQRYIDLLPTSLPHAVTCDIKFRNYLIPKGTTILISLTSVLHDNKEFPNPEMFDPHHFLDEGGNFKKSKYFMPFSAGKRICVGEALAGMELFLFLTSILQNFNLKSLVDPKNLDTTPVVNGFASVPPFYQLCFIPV
Cytochrome P450 2C19 (Homo sapiens), sequence (P33261 whole entry, looked up): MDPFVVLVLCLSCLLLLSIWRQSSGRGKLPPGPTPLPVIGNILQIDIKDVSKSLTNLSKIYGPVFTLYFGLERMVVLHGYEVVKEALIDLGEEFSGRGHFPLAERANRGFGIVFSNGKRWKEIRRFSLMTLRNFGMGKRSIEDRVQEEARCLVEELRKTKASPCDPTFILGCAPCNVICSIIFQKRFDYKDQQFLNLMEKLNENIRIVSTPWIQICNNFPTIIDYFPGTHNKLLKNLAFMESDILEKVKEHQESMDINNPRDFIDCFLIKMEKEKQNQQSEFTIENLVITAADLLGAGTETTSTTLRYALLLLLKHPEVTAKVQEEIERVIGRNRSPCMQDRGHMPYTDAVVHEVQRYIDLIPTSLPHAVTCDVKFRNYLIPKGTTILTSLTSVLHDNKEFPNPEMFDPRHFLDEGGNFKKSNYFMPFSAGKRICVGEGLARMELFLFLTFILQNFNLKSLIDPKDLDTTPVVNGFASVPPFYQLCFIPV
Rap guanine nucleotide exchange factor 3 (Homo sapiens), sequence (O95398 whole entry, looked up): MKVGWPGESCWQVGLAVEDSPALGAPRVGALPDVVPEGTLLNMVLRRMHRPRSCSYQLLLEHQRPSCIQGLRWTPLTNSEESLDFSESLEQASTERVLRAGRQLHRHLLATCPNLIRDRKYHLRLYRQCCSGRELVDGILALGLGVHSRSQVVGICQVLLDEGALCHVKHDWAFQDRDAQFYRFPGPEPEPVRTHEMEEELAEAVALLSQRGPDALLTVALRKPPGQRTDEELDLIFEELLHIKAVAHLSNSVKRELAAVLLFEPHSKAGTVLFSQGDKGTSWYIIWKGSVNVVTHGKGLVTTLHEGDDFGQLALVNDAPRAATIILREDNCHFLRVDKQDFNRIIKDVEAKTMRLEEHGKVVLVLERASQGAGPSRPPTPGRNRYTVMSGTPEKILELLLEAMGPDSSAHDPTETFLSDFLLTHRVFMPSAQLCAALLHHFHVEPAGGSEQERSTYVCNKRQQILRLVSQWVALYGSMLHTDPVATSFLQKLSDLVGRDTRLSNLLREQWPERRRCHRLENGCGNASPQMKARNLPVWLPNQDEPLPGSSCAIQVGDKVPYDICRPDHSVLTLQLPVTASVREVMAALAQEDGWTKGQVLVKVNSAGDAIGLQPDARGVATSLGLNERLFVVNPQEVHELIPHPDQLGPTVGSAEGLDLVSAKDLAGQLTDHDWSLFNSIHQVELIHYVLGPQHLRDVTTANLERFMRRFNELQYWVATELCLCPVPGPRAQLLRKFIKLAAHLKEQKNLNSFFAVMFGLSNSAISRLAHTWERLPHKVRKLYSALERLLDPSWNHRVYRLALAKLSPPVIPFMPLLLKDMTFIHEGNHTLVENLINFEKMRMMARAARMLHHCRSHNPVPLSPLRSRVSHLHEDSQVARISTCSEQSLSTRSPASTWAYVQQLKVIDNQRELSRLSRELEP
Cytochrome P450 2D6 (Homo sapiens), sequence (P10635 whole entry, looked up): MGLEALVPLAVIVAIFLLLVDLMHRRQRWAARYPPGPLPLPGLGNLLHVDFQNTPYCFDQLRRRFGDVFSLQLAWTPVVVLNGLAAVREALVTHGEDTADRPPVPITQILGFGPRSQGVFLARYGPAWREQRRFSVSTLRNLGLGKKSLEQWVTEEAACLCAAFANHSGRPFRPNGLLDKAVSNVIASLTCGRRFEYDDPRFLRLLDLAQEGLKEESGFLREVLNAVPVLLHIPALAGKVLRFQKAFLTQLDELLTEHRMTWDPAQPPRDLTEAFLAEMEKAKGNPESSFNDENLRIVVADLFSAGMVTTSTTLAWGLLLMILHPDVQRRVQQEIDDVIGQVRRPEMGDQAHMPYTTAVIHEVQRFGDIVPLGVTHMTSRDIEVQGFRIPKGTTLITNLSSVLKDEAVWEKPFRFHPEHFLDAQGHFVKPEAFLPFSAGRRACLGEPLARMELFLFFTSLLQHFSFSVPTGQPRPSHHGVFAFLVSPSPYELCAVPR

Turning to `N#Cc1cccc(-c2nc(N3CCNCC3)c3ccccc3n2)c1`, the call in test [1] and in [2] was inactive.

For `Cc1ccc(P(=O)(CSC(=N)N)c2ccc(C)cc2)cc1`, the activation in test [3] was -5.01% [at 17.1 µM]; in [5], -0.0561% [at 30.8 µM]. Further, in test [4], the compound was called inactive. Take `CN(C)c1nccc(N(Cc2ccccc2)Cc2ccccc2)c1C#N`: in test [6], the max response was -2.77%. On to `CN(C)c1ncc2ncc(=O)n(CCc3ccccc3)c2n1`, for which the results for the Potency in test [7] and in test [8] were 6.31 µM (active) and 2 µM (active), respectively. Consider `c1ccc2c(N3CCNCC3)nc(-c3ccc4c(c3)OCO4)nc2c1`, for which the Potency is 7.94 µM (active) in test [9] and 3.16 µM (active) in test [10]. Further, the outcome in test [1] and in test [2] was inactive. Turning to `O=C(c1ccco1)N1CCC[C@@]2(CCN(c3ccncc3)C2)C1`, in test [9], the Potency was 1.26 µM (active). For the compound `COCCn1c(=O)c(-c2cn(C)c3ccccc23)nc2cnc(N3CCNCC3)nc21`, the Potency in [11] is 3.16 µM (active). The max response in [6] is -7.1%. On to `c1ccc(-c2cccc(N3CC4(CCNCC4)C3)c2)cc1`, for which the max response in test [6] was -13.3%. The same measure, in the same setting: the same measure for `Cn1c(=O)c(CCc2ccccc2)nc2cnc(OCc3ccccc3)nc21`: -14.7%.

`Clc1ccccc1-c1nc(N2CCNCC2)c2ccccc2n1`: the outcome in [1] and in test [2] was inactive. Besides, the activation in test [11] was 16.5%. For `COc1ccc(-c2nc3cnc(N4CCNCC4)nc3n(CCc3ccccc3)c2=O)cc1`, the Potency in [7] is 3.98 µM (active). Regarding `N#CCCn1c(=O)c(CCc2ccccc2)nc2cnc(Oc3cccc(Cl)c3)nc21`, the Potency is 3.16 µM (active) in test [7], 0.794 µM (active) in [9] and 6.31 µM (active) in test [8]. Besides, the max response in test [6] is 7.03%. Consider `Cc1ccccc1-c1nc(NC2CCNCC2)c2ccccc2n1`, for which the call in test [1] and in test [2] was inactive. Moreover, in [11], the activation was 12.4%. Consider `FC(F)(F)c1ccccc1-c1nc(N2CCNCC2)c2ccccc2n1`, for which the compound was called inactive in test [1] and in test [2].

In the case of `CN1CCN(c2ncncc2-c2ccccc2C(F)(F)F)CC1`, in test [11], the activation was 5.49%. The max response in [6] is 18.7%. Consider `CN(C)c1ccc(-c2nccc(NCCN3CCOCC3)n2)cc1`, for which the call in [1] and in test [2] was inactive. Besides, the activation in [11] is -5.52%. In addition, the max response in [6] is 10.1%. In the case of `COc1ccc(Oc2ncc3nc(CCc4ccccc4)c(=O)n(C[C@H]4CCCO4)c3n2)cc1`, the max response in test [6] was 6.27%. In the case of `CN1CCN(c2nc(-c3cccc(C#N)c3)nc3ccccc23)CC1`, the compound was classed as inactive in test [1] and in [2]. With `Cc1cccc(CNc2cc(-c3ccccc3CN(C)C)ncn2)c1`, the outcome in test [1] and in test [2] was inactive. Also, the max response in test [6] was -21.4%.

In the case of `COc1cccc(CN2CCN(C(=O)c3ccc(-c4ccccc4)cc3)CC2)c1OC`, in test [6], the max response is 10.7%. For `O=c1c(-c2ccccc2)nc2cnc(N3CCNCC3)nc2n1C1CC1`, the Potency in [7] was 0.158 µM (active); in test [11] it was 3.16 µM (active).

For the compound `COCCn1c(=O)c(CCc2ccccc2)nc2cnc(Nc3cccc(OC)c3)nc21`, in test [3], the result was inactive. On to `Cc1noc(C)c1C(=O)N1CCC2(CCN(Cc3ccc(C#N)cc3)CC2)CC1`, for which, in [3], the outcome was inactive. Turning to `O=C(c1cccc(F)c1)N1CCC2(CC1)CN(c1cccc(-c3ccccc3)c1)C2`, in test [9], the Potency entry was “inactive”. Further, the call in [3] was inactive.

With `COCC(=O)N1CCC2(CC1)CN(c1ccccn1)C2`, in test [3], the result was inactive. The same measure, in the same setting: the same measure for `COCC(=O)N1CCC2(CC1)CCN(C(=O)Nc1cccc(C#N)c1)CC2`: “inactive”. Regarding `CN(C)c1ncc2nc(-c3cccs3)c(=O)n(C[C@H]3CCCO3)c2n1`, the activation in test [11] is -3.72%.
